Experimental data as given in PubChem BioAssay AID411 (National Center for Advancing Translational Sciences (NCATS), 2006).
In all, about 72,000 compounds went through this assay and about 1,600 (2.2%) were called active. Where a call stands in place of a potency, no number is given. Only a selection was taken, and actives are over-represented in it overall. Unmarked numbers belong to inactive results. Calls follow the shape of the dose curve; as a rule, active = well fitted inhibition curve with a large enough effect; inconclusive = small, poorly fitted or top-dose-only effect; inactive = flat fitted curve, though single readings scatter.
Also: nearly all actives have a fitted effect of over 40% in size.
Potency is read from the fitted curve at half-maximal effect.

The molecules below were run against Luciferin 4-monooxygenase (Photinus pyralis) (UniProt P08659) (assay: qHTS Assay for Inhibitors of Firefly Luciferase). Conditions: purified firefly luciferase, luminescence, 8 min; series mostly up to 57.1 µM.
Luciferin 4-monooxygenase (Photinus pyralis), sequence (P08659 whole entry, looked up): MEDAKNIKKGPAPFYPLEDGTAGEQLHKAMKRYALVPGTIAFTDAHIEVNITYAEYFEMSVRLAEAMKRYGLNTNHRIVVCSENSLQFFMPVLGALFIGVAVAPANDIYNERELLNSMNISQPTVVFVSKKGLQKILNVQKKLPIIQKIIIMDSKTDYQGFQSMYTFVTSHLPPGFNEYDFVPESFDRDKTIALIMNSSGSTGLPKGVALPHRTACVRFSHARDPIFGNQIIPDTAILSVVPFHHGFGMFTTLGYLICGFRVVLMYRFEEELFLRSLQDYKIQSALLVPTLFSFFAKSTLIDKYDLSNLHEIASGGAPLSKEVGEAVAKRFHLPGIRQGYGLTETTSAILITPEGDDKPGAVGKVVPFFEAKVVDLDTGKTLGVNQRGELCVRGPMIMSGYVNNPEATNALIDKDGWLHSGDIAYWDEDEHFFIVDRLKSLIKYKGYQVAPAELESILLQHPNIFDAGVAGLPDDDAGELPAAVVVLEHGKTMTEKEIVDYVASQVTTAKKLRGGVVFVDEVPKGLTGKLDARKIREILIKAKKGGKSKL
In short: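 Inhibition of light generation by firefly luciferase from ATP and luciferin was profiled with concentration-response curves per sample, ATP held at 10 uM within the enzyme's linear range. Plates were read by luminescence after an 8-minute ambient incubation.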
For COc1ccccc1OCCOc1ccc(/C=N/n2cnnc2)cc1, the Potency was “inactive”.
In the case of C#CC(C)(C)NC(=O)CSc1nc2c(c(=O)n(C)c(=O)n2C)n1CCCC, the Potency is reported as “inactive”.
With COC(=O)c1ccc(NCC(=O)c2ccccc2)cc1 the Potency was 7.94 µM (active).
With O=C(c1cc(-c2cccc(O)c2)on1)N1CCc2ccccc2C1 the Potency was “inactive”.
In the case of O=C1CCCC2=C1C(c1cccs1)n1nc(SCc3ccccc3)nc1N2 (centres undefined), the Potency is reported as “inactive”.
For COc1ccc(-c2cn3ccsc3n2)cc1, the Potency was 3.98 µM (active).
COC(=O)c1cc(NC2c3ccccc3C(=O)N2c2ccc(Cl)cn2)cc(C(=O)OC)c1 (centres undefined) was tested, and the Potency was 7.94 µM (active).
O=c1c(-c2ccc(F)cc2)nc2cncnc2n1-c1ccccc1 showed an activity change, negative = inhibition of 0.918% [at 11.4 µM].
For CCOC(=O)CSc1nnc(-c2ccncc2)o1, the Potency was “inactive”.
For O=C1C(C=NCC2CCCO2)=C(O)c2ccccc21 (centres undefined), the Potency was 15.8 µM (active).
With CCCOC(=O)C1=C(C)NC2=C(C(=O)C(C(=O)OC)C(C)C2)C1c1ccc(N(C)C)cc1 (centres undefined) the Potency was “inactive”.
For O=S(=O)(N1CCOCC1)N1CCN(c2ccccc2F)CC1, the Potency was “inactive”.
For CCN(CC)S(=O)(=O)c1cc(C(=O)Nc2ccccn2)ccc1C, the Potency was 15.8 µM (active).
Cc1ccc(OCC(O)CN2CCN(CC(O)COc3ccc(C)cc3Cl)CC2)c(Cl)c1 (centres undefined) was tested, and the Potency was “inactive”.
In the case of NC(=O)c1ccccc1NC(=O)c1ccccc1F, the Potency is reported as “inactive”.
COc1ccc(OC)c(C(=O)CSc2nnc(-c3cccs3)o2)c1 was tested, and the Potency was “inactive”.
With CCN(CC)C(=O)CCC(=O)Nc1ccc(C(=O)OC)cc1 the Potency was “inactive”.
With CCCOc1ccc(-c2nc(N)n[nH]2)cc1 the Potency was 15.8 µM (active).
With C(=C\c1ccccc1)/CSc1nnc(-c2cccnc2)n1Cc1ccco1 the Potency was “inactive”.
In the case of COc1ccc(-c2cc3n(n2)CCc2nc4ccccc4n2-3)cc1, the Potency is reported as “inactive”.
In the case of C[C@H](CCC(=O)NCC(=O)O)[C@H]1CC[C@H]2[C@H]3[C@@H](C[C@@H](O)[C@]12C)[C@]1(C)CC[C@H](O)C[C@@H]1C[C@@H]3O, the Potency is reported as “inactive”.
For COc1ccc(OC)c(N=Cc2c(O)[nH]c3ccccc23)c1, the Potency was “inactive”.
With COc1cccc(-c2nc3cc(C)ccc3o2)c1 the Potency was 3.98 µM (active).
O=S(=O)(c1ccc(Sc2nnc3ccccn23)nc1)N1CCOCC1 was tested, and the Potency was “inactive”.
For COc1ccc(-n2c(C)cc(C(=O)CSc3nnc(-c4cccs4)o3)c2C)cc1, the Potency was “inactive”.
With CCCOC(=O)Nc1ccccc1C(N)=O the Potency was “inactive”.
In the case of COC(=O)c1[nH]c2ccccc2c1NS(=O)(=O)c1ccc(OC)cc1OC, the Potency is reported as “inactive”.
With COc1cc(OC)c(C(=O)Nc2ccc(N(C)C)cc2)cc1OC the Potency was 15.8 µM (active).
With Cc1cc(NC(=O)c2cc(-c3cccs3)on2)nn1Cc1ccc(Cl)cc1 the Potency was “inactive”.
For Cc1cc(Cl)c(S(=O)(=O)Nc2ccc3c(c2)OCCO3)cc1OCC(N)=O, the Potency was “inactive”.
COC(=O)C1C(=O)c2c([nH]c(C(=O)OCCSC)c2C)CC1C (centres undefined) was tested, and the Potency was 7.94 µM (active).
For COc1cccc(OCC(=O)Nc2ccccc2C(N)=O)c1, the Potency was 6.31 µM (active).
For CN(c1ccc(C(=O)NCCC2=CCCCC2)cc1)S(C)(=O)=O, the Potency was “inactive”.
With CCOC(=O)Cc1csc(NC(=O)CSc2nc(C)cc(=O)[nH]2)n1 the Potency was “inactive”.
For CCCC(=O)Nc1ccc2c(c1)nc1n2CCSC1, the Potency was “inactive”.
In the case of CC(=O)OCC(=O)[C@@]1(O)CC[C@@H]2[C@H]3CCC4=CC(=O)C=C[C@]4(C)[C@]3(F)[C@@H](O)C[C@@]21C, the Potency is reported as “inactive”.
With CCCCn1c(CN2CCN(CCO)CC2)nc2ccccc21 the Potency was “inactive”.
For Cn1c(NC(=O)c2ccc3c(c2)OCO3)cc(=O)n(C)c1=O, the Potency was “inactive”.
COc1ccc(NC(=O)c2ccc(OC)cc2)cc1 was tested, and the Potency was 2 µM (active).
For Cn1cccc1Cc1nnc(SCC(=O)NCc2ccc3c(c2)OCO3)n1CCc1ccccc1, the Potency was “inactive”.
For c1c2c(cc3sc(N4CCCCC4)nc13)OCCO2, the Potency was 1.58 µM (active).
CNc1nc(-c2ccccc2OC)nc2ccccc12 showed an activity change, negative = inhibition of -0.211% [at 2.29 µM].
For COc1ccc(C(=O)Nc2cccnc2)cc1C(=O)Nc1cccnc1, the Potency was “inactive”.
For CCCn1c(=O)c2ccccc2n2c(SCC(=O)/C(C#N)=C(\C)N)nnc12, the Potency was “inactive”.
With c1coc(-c2nc3nc4ccccc4n3nc2-c2ccco2)c1 the Potency was “inactive”.
Molecule Cn1c(=O)c(-c2ccccc2)nc2cnc(N3CCNCC3)nc21 has an activity change, negative = inhibition of -0.109% [at 11.4 µM].
Molecule Cc1nc2cnc(Nc3ccccc3)nc2n(Cc2ccc(F)cc2)c1=O has an activity change, negative = inhibition of -0.327% [at 11.4 µM].
With CCOc1cccc(C(=O)Nc2cccnc2)c1 the Potency was “inactive”.
With O=C(NCc1cn2ccsc2n1)Nc1cccc(Cl)c1 the Potency was “inactive”.
With CCn1nnc(NC(=O)c2c(OC)cccc2OC)n1 the Potency was “inactive”.
With O=C(c1cc(-c2cccs2)on1)N1CCCCC1 the Potency was 15.8 µM (active).
O=C(OCCO)c1cc(Cl)c(C(=O)OCCO)cc1Cl was tested, and the Potency was “inactive”.
In the case of COc1ccc(N=Cc2c(O)[nH]c3ccccc23)cc1OC, the Potency is reported as 15.8 µM (active).
For CCOc1ccc(NC(=O)CSc2nc3c(c(=O)n2-c2ccccc2OC)SCC3)cc1, the Potency was “inactive”.
Cc1nc2ccc(NC(=O)N3CCC(c4ccccc4)C3)cc2nc1C (centres undefined) was tested, and the Potency was “inactive”.
For Cc1nc2ccccc2c(=O)n1CCCn1ccnc1, the Potency was “inactive”.
With CCCn1c(=O)c2[nH]c(-c3ccc(OCC(=O)NCCN)cc3)nc2n(CCC)c1=O the Potency was “inactive”.
For CCC(=O)Nc1ccc(C(=O)CSc2nnc(CNc3ccc(Cl)cc3)o2)cc1OC, the Potency was “inactive”.
Nc1nc(SCCOc2ccccc2)n[nH]1 was tested, and the Potency was “inactive”.
CNC(=O)c1ccc2nc(NC(C)=O)sc2c1 was tested, and the Potency was “inactive”.
With Cc1ccc(NC(=O)CSc2nnc(-c3cnccn3)n2Cc2ccco2)cc1C the Potency was “inactive”.
With O=S(=O)(NCCNS(=O)(=O)c1ccccc1)c1ccccc1 the Potency was “inactive”.
CCN(CC)S(=O)(=O)c1cccc(C(=O)Nc2ccccc2)c1 was tested, and the Potency was “inactive”.
Work on CN1CCc2[nH]nc(-c3n[nH]c4c3CN(C)CC4)c2C1 yielded an activity change, negative = inhibition of 2.79% [at 11.4 µM].
For Cc1ccc(OCC(=O)Nc2ccc(-c3nc4ncccc4o3)cc2)cc1, the Potency was “inactive”.
With O=C(Nc1cccnc1)c1ccc2c(c1)OCO2 the Potency was “inactive”.
In the case of CC1=C(C(=O)OCc2ccccc2)C(c2ccco2)n2ncnc2N1 (centres undefined), the Potency is reported as “inactive”.
For CCOC(=O)CSc1nnc(-c2cccc(Br)c2)o1, the Potency was “inactive”.
With c1ccc(-n2ncc(-c3nn[nH]n3)n2)cc1 the Potency was “inactive”.
